Test results from PubChem BioAssay (NCATS).
Records with an inconclusive call do not appear. Values without a mark were called inactive. Active and inactive are the calls of the source. Calls come from the whole dose curve; as a rule, active = well fitted inhibition curve with a large enough effect; inconclusive = small, poorly fitted or top-dose-only effect; inactive = flat fitted curve, though single readings scatter.
Potency is the fitted concentration of half-maximal effect.

What follows are compounds tested on ECU (assay: qHTS profiling for inhibitors of Plasmodium falciparum proliferation (AID 504749; note: nearly all actives have a fitted effect of over 60% in size;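 for activity, negative = inhibition: 0% = DMSO vehicle and full inhibition = artemisinin control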)). Conditions: P. falciparum in erythrocytes, SYBR Green DNA, 72 h; series mostly up to 28.7 µM; activity, negative = inhibition: at the top concentration.
How it was run: (§1)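 Fluorescence of SYBR Green-bound parasite DNA, read at 485/535 nm, served as the growth measure. Infected erythrocytes were cultured with compound 72 h; artemisinin (0.29 uM) and DMSO wells defined the normalization range.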
With `FCOC(C(F)(F)F)C(F)(F)F` the “activity, negative = inhibition” value was 13.3%.
In the case of `C=Cc1ccc(S(=O)(=O)O)cc1`, the “activity, negative = inhibition” value was 14.7%.
With `CC12CCC(C[N+](C)(CCC[N+](C)(C)C)C1)C2(C)C` (stereo not drawn) the “activity, negative = inhibition” value was 16%.
`CC1CC(OC(=O)C(O)c2ccccc2)CC(C)(C)C1` (stereo not drawn) was tested, and the “activity, negative = inhibition” value was -4.92%.
`CC/C(=C(/CC)c1ccc(OP(=O)(O)O)cc1)c1ccc(OP(=O)(O)O)cc1` was tested, and the “activity, negative = inhibition” value was 2.74%.
`O=C(NNCNNC(=O)c1ccncc1)c1ccncc1` was tested, and the “activity, negative = inhibition” value was 6.01%.
`CC(C)c1ncc([N+](=O)[O-])n1C` was tested, and the “activity, negative = inhibition” value was 14.9%.
In the case of `CC(C)CCC[C@@H](C)[C@H]1CC[C@H]2[C@@H]3CC[C@@H]4C[C@H](O)CC[C@]4(C)[C@H]3CC[C@]12C`, the “activity, negative = inhibition” value was 0.745%.
With `Cc1ccc(S(=O)(=O)NCl)cc1` the “activity, negative = inhibition” value was 1.82%.
With `CC(/C=C/C=C(\C)C(=O)O[C@@H]1O[C@H](CO[C@@H]2O[C@H](CO)[C@@H](O)[C@H](O)[C@H]2O)[C@@H](O)[C@H](O)[C@H]1O)=C\C=C\C=C(C)\C=C\C=C(/C)C(=O)O[C@@H]1O[C@H](CO[C@@H]2O[C@H](CO)[C@@H](O)[C@H](O)[C@H]2O)[C@@H](O)[C@H](O)[C@H]1O` the “activity, negative = inhibition” value was 5.26%.
`CCCCCCCCCCCCCCCCCC(=O)OCC(C)O` (stereo not drawn) was tested, and the “activity, negative = inhibition” value was 0.242%.
In the case of `CC(C)(Oc1ccc(C2CCCc3ccccc32)cc1)C(=O)O` (stereo not drawn), the “activity, negative = inhibition” value was 12.1%.
For `CO`, the “activity, negative = inhibition” value was 1.9%.
For `O=C(O)/C=C/C(=O)Nc1ccc(S(=O)(=O)Nc2nccs2)cc1`, the “activity, negative = inhibition” value was 4.05%.
For `N[C@H](CC(=O)O)C(=O)O`, the “activity, negative = inhibition” value was 2.11%.
In the case of `CCCc1ccc(C(=O)O)cc1`, the “activity, negative = inhibition” value was 1.9%.
In the case of `O=S(=O)(O)CC(S)CS` (stereo not drawn), the “activity, negative = inhibition” value was -7.63%.
In the case of `O=c1[nH]c(=O)n([C@H]2C[C@H](O)[C@@H](CO)O2)cc1/C=C/Br`, the “activity, negative = inhibition” value was 2.86%.
With `CN[C@@H]1[C@H](O[C@H]2[C@H](O[C@H]3[C@H](O)[C@@H](O)[C@H](N=C(N)N)[C@@H](O)[C@@H]3N=C(N)N)O[C@@H](C)[C@]2(O)C=O)O[C@@H](CO)[C@H](O)[C@H]1O` the “activity, negative = inhibition” value was 0.0451%.

These compounds were tested on FAB9 in the same assay as above. Conditions: P. falciparum in erythrocytes, SYBR Green DNA, 72 h; series mostly up to 28.7 µM; activity, negative = inhibition: at the top concentration.
How it was run: as §1
In the case of `CC(=O)Nc1ccc(OC(C)=O)cc1`, the “activity, negative = inhibition” value was 7.36%.
With `CC(C)(C)c1ccc2c(S(=O)(=O)O)c(C(C)(C)C)ccc2c1` the “activity, negative = inhibition” value was 2.03%.
For `CCCCCCCCCCCCOCCCN`, the “activity, negative = inhibition” value was 11.3%.
For `COC(=O)C(CN)c1c[nH]c2ccc(OC)cc12` (stereo not drawn), the “activity, negative = inhibition” value was 1.69%.
With `CC1(C)S[C@@H]2[C@H](NC(=O)C3(N)CCCCC3)C(=O)N2[C@H]1C(=O)O` the “activity, negative = inhibition” value was 6.87%.
With `FC(F)(F)C(F)(F)C(F)(F)C(F)(F)C(F)(F)C(F)(F)F` the “activity, negative = inhibition” value was 3.65%.
For `CCCCO`, the “activity, negative = inhibition” value was 11.4%.
With `CCOC(=O)c1c[nH]c2cc(OCC(C)C)c(OCC(C)C)cc2c1=O` the Potency was 100 nM (active).
In the case of `CCN(CC)CCOc1ccc2nc(N(C)C)sc2c1`, the “activity, negative = inhibition” value was 6.55%.
For `OCl`, the “activity, negative = inhibition” value was 9.19%.
For `COC(=O)CC[C@H](N)C(=O)O`, the “activity, negative = inhibition” value was -5.26%.
In the case of `COc1cc(S(C)=O)ccc1-c1nc2ncccc2[nH]1` (stereo not drawn), the “activity, negative = inhibition” value was 4.95%.
For `O=C(O)Cc1nn(Cc2ccc(Br)cc2F)c(=O)c2ccccc12`, the “activity, negative = inhibition” value was -5.17%.
`O=C(O)/C=C/c1ccccc1` was tested, and the “activity, negative = inhibition” value was 1.62%.
With `Cc1cccc(C)c1NC(=O)NC1=CCCN1C` the “activity, negative = inhibition” value was 12.7%.
In the case of `NCC[C@H](O)C(=O)N[C@@H]1C[C@H](N)[C@@H](O[C@H]2O[C@H](CN)[C@@H](O)[C@H](O)[C@H]2O)[C@H](O)[C@H]1O[C@H]1O[C@H](CO)[C@@H](O)[C@H](N)[C@H]1O`, the “activity, negative = inhibition” value was 6.15%.
For `CC1=CC(=O)NS(=O)(=O)O1`, the “activity, negative = inhibition” value was 10.7%.
`O=C(O)[C@H]1C(=CCO)O[C@H]2CC(=O)N12` was tested, and the “activity, negative = inhibition” value was 6.6%.
For `CCC(Cc1c(I)cc(I)c(O)c1I)C(=O)O` (stereo not drawn), the “activity, negative = inhibition” value was -1.17%.
In the case of `CCCCC[C@H](O)/C=C/[C@@H]1[C@H]2C/C(=C/CCCC(=O)O)O[C@H]2C[C@H]1O`, the “activity, negative = inhibition” value was 4.68%.
In the case of `FCOC(C(F)(F)F)C(F)(F)F`, the “activity, negative = inhibition” value was -1%.
`C=Cc1ccc(S(=O)(=O)O)cc1` was tested, and the “activity, negative = inhibition” value was 4.61%.
`CC12CCC(C[N+](C)(CCC[N+](C)(C)C)C1)C2(C)C` (stereo not drawn) was tested, and the “activity, negative = inhibition” value was 5.87%.
For `CC1CC(OC(=O)C(O)c2ccccc2)CC(C)(C)C1` (stereo not drawn), the “activity, negative = inhibition” value was 2.77%.
With `CC/C(=C(/CC)c1ccc(OP(=O)(O)O)cc1)c1ccc(OP(=O)(O)O)cc1` the “activity, negative = inhibition” value was 7.6%.
For `O=C(NNCNNC(=O)c1ccncc1)c1ccncc1`, the “activity, negative = inhibition” value was 12.9%.
`CC(C)c1ncc([N+](=O)[O-])n1C` was tested, and the “activity, negative = inhibition” value was -7.46%.
In the case of `CC(C)CCC[C@@H](C)[C@H]1CC[C@H]2[C@@H]3CC[C@@H]4C[C@H](O)CC[C@]4(C)[C@H]3CC[C@]12C`, the “activity, negative = inhibition” value was 7.34%.
For `Cc1ccc(S(=O)(=O)NCl)cc1`, the “activity, negative = inhibition” value was 4.67%.
With `CC(/C=C/C=C(\C)C(=O)O[C@@H]1O[C@H](CO[C@@H]2O[C@H](CO)[C@@H](O)[C@H](O)[C@H]2O)[C@@H](O)[C@H](O)[C@H]1O)=C\C=C\C=C(C)\C=C\C=C(/C)C(=O)O[C@@H]1O[C@H](CO[C@@H]2O[C@H](CO)[C@@H](O)[C@H](O)[C@H]2O)[C@@H](O)[C@H](O)[C@H]1O` the “activity, negative = inhibition” value was 6.9%.
In the case of `CCCCCCCCCCCCCCCCCC(=O)OCC(C)O` (stereo not drawn), the “activity, negative = inhibition” value was 3.79%.
With `CC(C)(Oc1ccc(C2CCCc3ccccc32)cc1)C(=O)O` (stereo not drawn) the “activity, negative = inhibition” value was -3.09%.
`CO` was tested, and the “activity, negative = inhibition” value was 11.3%.
In the case of `O=C(O)/C=C/C(=O)Nc1ccc(S(=O)(=O)Nc2nccs2)cc1`, the “activity, negative = inhibition” value was 1.62%.
For `N[C@H](CC(=O)O)C(=O)O`, the “activity, negative = inhibition” value was 5.32%.
With `CCCc1ccc(C(=O)O)cc1` the “activity, negative = inhibition” value was 3.37%.
`O=S(=O)(O)CC(S)CS` (stereo not drawn) was tested, and the “activity, negative = inhibition” value was 2.6%.
For `O=c1[nH]c(=O)n([C@H]2C[C@H](O)[C@@H](CO)O2)cc1/C=C/Br`, the “activity, negative = inhibition” value was 6.68%.
`CN[C@@H]1[C@H](O[C@H]2[C@H](O[C@H]3[C@H](O)[C@@H](O)[C@H](N=C(N)N)[C@@H](O)[C@@H]3N=C(N)N)O[C@@H](C)[C@]2(O)C=O)O[C@@H](CO)[C@H](O)[C@H]1O` was tested, and the “activity, negative = inhibition” value was 3.03%.
